Sampled rows, rich in hits. Any-hit rate of the full collection: about 0.5%.
E coli growth-1: E. coli V3065 growth inhibition, primary screen, counter-screen for AddAB inhibitor project, absorbance, OD600. 18 h. inhibition, % at 11.9 µM. actives 0.27% (n = 330,000). AID 449728, 2010;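 active = inhibition above the campaign's mean inhibition across all tested compounds plus 3 SD, cut at about 9.9% in these data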;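 note: uninfected addAB+ strain grown without phage in ampicillin broth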
E coli growth-2: E. coli growth inhibition, primary screen, OD600; Escherichia coli growth, 23 h; stronger effect = lower value; actives 0.21% (n = 330,000); OD600 absorbance (test concentration not listed);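 active = OD600 absorbance below the run mean of sample wells minus 3.6 SD, in any replicate, cut at about 0.56 in these data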
Tat export inh: E. coli Tat export inhibitors, primary screen, MC4100, TorA-mCherry reporter, fluorescence, single point. actives 0.036% (n = 340,000). inhibition, % at 10 µM;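 active = mean replicate inhibition at least 50% and at least half of replicates individually reaching 50%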;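 note: exported cargo escapes ClpAP degradation while cytoplasmic cargo is degraded and loses fluorescence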
AddAB inh: growth inhibition of E. coli expressing H. pylori AddAB, primary screen, AddAB inhibitor project, absorbance | inhibition, % at 11.9 µM | actives 0.29% (n = 330,000) | AID 435030, 2010; in the data active = inhibition above about 12%
phage Ecoli inh: growth loss of phage-infected E. coli, primary screen, RecBCD inhibitor project, absorbance, with phage, HTS; inhibition, % at 11.9 µM; actives 0.26% (n = 360,000); in the data active = inhibition above about 11%
RecBCD conf: growth loss of phage-infected RecBCD+ E. coli, confirmation, RecBCD inhibitor project, absorbance, E. coli V66, T4 gene 2 phage; shares compounds with phage Ecoli inh; AID 651982, 2013; inhibition, % at 11.9 µM; actives 45% (n = 890); E. coli V66 + T4 2- phage, growth OD;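 active = mean inhibition over triplicates exceeding the hit threshold derived in the original primary screen, cut at about 11% in these data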
Ecoli viability: E. coli viability inhibition, counter-screen for RecBCD inhibitor project, absorbance, high throughput | shares compounds with phage Ecoli inh | absorbance (OD) growth | inhibition, % at 11.9 µM | actives 29% (n = 890); in the data active = inhibition above about 20%;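 note: E. coli strain V66 grown with compound alone and no phage infection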
AddAB phage OD: growth loss of phage-infected AddAB-carrying E. coli, confirmation, counter-screen for RecBCD inhibitor project, absorbance, E. coli V3065, T4 phage | shares compounds with phage Ecoli inh | E. coli expressing H. pylori AddAB + T4 phage, OD growth; gene 2 mutant T4, recBCD-deleted host | inhibition, % at 11.9 µM | actives 45% (n = 890);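 active = mean inhibition above the solvent-only control wells' mean plus 3 SD, cut at about 22% in these data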;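 note: higher means less bacterial growth from phage killing when AddAB is blocked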
Large screens that a line does not name were inactive (follow-up assays come after a bar, where shown).

O=C(O)Cn1cc(F)c(=O)[nH]c1=O	none (no result: Tat export inh, phage Ecoli inh)
O=[N+]([O-])c1ccc(N2CCN(Cc3ccccc3)CC2)c2c1no[n+]2[O-]	phage Ecoli inh 11.6 (no result: E coli growth-1, E coli growth-2, Tat export inh, AddAB inh) | RecBCD conf inactive | Ecoli viability inactive | AddAB phage OD 42.3
O=C(NCc1ccccc1)C1=CC(C2CC2)CC(OCCCCO)O1 (stereo not drawn)	none (no result: E coli growth-1, Tat export inh, AddAB inh, phage Ecoli inh)
O=C(O)CC1S/C(=N/N=Cc2ccccn2)NC1=O (stereo not drawn)	none (no result: E coli growth-1, Tat export inh, AddAB inh, phage Ecoli inh)
CC(=NNc1nc2ccccc2s1)c1ccncn1	phage Ecoli inh 27 (no result: E coli growth-1, E coli growth-2, AddAB inh) | RecBCD conf 17 | Ecoli viability inactive | AddAB phage OD 25
COc1cccc(N=Nc2ccc3cccnc3c2O)c1	E coli growth-1 15, phage Ecoli inh 14 | RecBCD conf inactive | Ecoli viability inactive | AddAB phage OD inactive
COc1ccc(N(CC(=O)Nc2cccc(C)c2C)S(=O)(=O)c2c(C)[nH]c(=O)[nH]c2=O)cc1	phage Ecoli inh 100.2 | RecBCD conf inactive | Ecoli viability inactive | AddAB phage OD inactive
Cc1cc(C)c2c(NC(N)=S)n[nH]c2n1	none
Brc1ccc(NN=C(N=Nc2nn[nH]n2)c2ccccc2)cc1	none (no result: E coli growth-1, Tat export inh, AddAB inh, phage Ecoli inh)
Cc1ccc2ccc(C(Nc3ccccc3)c3ccccc3)c(O)c2n1 (stereo not drawn)	phage Ecoli inh 12 (no result: E coli growth-1, E coli growth-2, Tat export inh, AddAB inh) | RecBCD conf inactive | Ecoli viability inactive | AddAB phage OD inactive
Oc1cccc2ccc(Nc3ccccn3)nc12	E coli growth-1 18.0, phage Ecoli inh 12.2 | RecBCD conf inactive | Ecoli viability inactive | AddAB phage OD inactive
CCN1CCN(c2ccc(NC(=O)c3ccc([N+](=O)[O-])o3)cc2Cl)CC1	phage Ecoli inh 21 (no result: E coli growth-1, AddAB inh) | RecBCD conf 16 | Ecoli viability inactive | AddAB phage OD 102
CC(=O)C1CCC2C3CC(C)C4=CC(=O)CC[C@]4(C)C3C(O)C[C@]12C (stereo partly drawn)	none (no result: E coli growth-1, Tat export inh, AddAB inh, phage Ecoli inh)
COc1ccc(-c2nn(CCC(=O)O)cc2/C=N/NC(N)=S)cc1	phage Ecoli inh 73 (no result: E coli growth-2) | RecBCD conf inactive | Ecoli viability inactive | AddAB phage OD inactive
CON=C(C(=O)NC1C(=O)N2C(C(=O)O)=C(CSc3nc(=O)c(=O)[nH]n3C)CSC12)c1csc(N)n1 (stereo not drawn)	phage Ecoli inh 101.5 (no result: E coli growth-1, E coli growth-2, AddAB inh) | RecBCD conf 102.1 | Ecoli viability 103.1 | AddAB phage OD 102.7
CCn1cc(C(=O)O)c(=O)c2cc(F)c(N3CCNCC3)nc21	E coli growth-2 0.059, Tat export inh 62, phage Ecoli inh 102 (no result: E coli growth-1, AddAB inh) | RecBCD conf 102 | Ecoli viability 103 | AddAB phage OD 102
Cc1cc(N/N=C/c2ccc(N(C)C)cc2)c2ccccc2n1	phage Ecoli inh 12.5 (no result: E coli growth-2) | RecBCD conf inactive | Ecoli viability inactive | AddAB phage OD inactive
O=S(=O)(Oc1ccccc1)c1cccnc1	phage Ecoli inh 100.7 | RecBCD conf inactive | Ecoli viability inactive | AddAB phage OD inactive
O=Cc1cccnc1SCc1ccccc1	phage Ecoli inh 99 | RecBCD conf inactive | Ecoli viability inactive | AddAB phage OD inactive
COc1ccc([N+]([O-])=Cc2ccco2)cc1	none (no result: E coli growth-1, Tat export inh, AddAB inh, phage Ecoli inh)
CC(NC(=S)NC1CCCCC1)C(c1cccs1)N1CCOCC1 (stereo not drawn)	none
CSC1SCC2C(=O)N(C)C(C(C)C)C(=O)OCC(NC(=O)c3cnc4ccccc4n3)C(=O)NC(C)C(=O)N(C)C1C(=O)N(C)C(C(C)C)C(=O)OCC(NC(=O)c1cnc3ccccc3n1)C(=O)NC(C)C(=O)N2C (stereo not drawn)	phage Ecoli inh 99.1 (no result: E coli growth-1, E coli growth-2, AddAB inh) | RecBCD conf 88.8 | Ecoli viability 91.8 | AddAB phage OD 80.8
CCCCn1c(CNC(=O)Cc2ccccc2)nc2ccccc21	phage Ecoli inh 99.5 | RecBCD conf inactive | Ecoli viability inactive | AddAB phage OD inactive
CCOc1cc(C2Nc3cccc4cccc(c34)N2)ccc1O	none (no result: phage Ecoli inh)
O=C1C2C(c3ccc(Cl)cc3)N3C(=O)N(c4cccc(Br)c4)C(=O)[C@@]3(Cc3ccc(Cl)cc3)C2C(=O)N1C1CCCCC1 (stereo partly drawn)	none (no result: E coli growth-1, Tat export inh, AddAB inh, phage Ecoli inh)
O=C(C=Cc1cccs1)N1CCC2(CC1)Oc1ccc(Cl)cc1C(=O)C21CC(c2ccc(Cl)cc2)=NO1 (stereo not drawn)	none (no result: E coli growth-1, Tat export inh, AddAB inh, phage Ecoli inh)
O=C(O)c1cn(C2CCCCC2)c2ccccc2c1=O	none
CC1CN(Cc2ccccc2)C(=O)C1CC(=O)NCc1ccccc1 (stereo not drawn)	none (no result: E coli growth-1, Tat export inh, AddAB inh, phage Ecoli inh)
O=C(Cc1cnn(-c2ccccc2)c1)c1ccc(O)c(O)c1O	phage Ecoli inh 11.3 | RecBCD conf inactive | Ecoli viability inactive | AddAB phage OD inactive
CCC1=C(OC(=O)N(CC)CC)N2C(=O)OC(=NCC(=O)OC)[C@]2(Cc2ccccc2)C2C1=CCC1C(=O)NC(=O)C12 (stereo partly drawn)	none (no result: E coli growth-1, Tat export inh, AddAB inh, phage Ecoli inh)
COC(=O)c1ccc(C23CC4(C2)C(CN(C)C4c2ccccc2)C3c2ccc(Cl)nc2)cc1 (stereo not drawn)	none (no result: E coli growth-1, Tat export inh, AddAB inh, phage Ecoli inh)
COC(=O)[C@@]1(Cc2ccccc2)C=CC(C)N1C(C)=O (stereo partly drawn)	none (no result: E coli growth-1, Tat export inh, AddAB inh, phage Ecoli inh)
CN1CCSc2ccc(C(=O)Nc3ccc(Cl)cc3)cc21	phage Ecoli inh 100 (no result: E coli growth-2) | RecBCD conf inactive | Ecoli viability inactive | AddAB phage OD inactive
Nc1nc(N)c2cc(Sc3cccc(C(F)(F)F)c3)ccc2n1	phage Ecoli inh 61 (no result: E coli growth-1, E coli growth-2, Tat export inh, AddAB inh) | RecBCD conf 67 | Ecoli viability 58 | AddAB phage OD 86
CCSc1nsc(NC(=O)Nc2ccccc2F)n1	none
COc1cccc(NC(=O)c2ccc3c(c2)N(C)CCS3)c1	none
c1cc(-c2ccoc2)n2ccnc2c1	none (no result: E coli growth-1, E coli growth-2, Tat export inh, AddAB inh)
Oc1ccc2ccccc2c1C=NNc1nnc(-c2ncc[nH]2)c2ccccc12	none (no result: E coli growth-1, Tat export inh, AddAB inh, phage Ecoli inh)
O=C(Nc1ccc(Cl)cn1)c1ccc([N+](=O)[O-])o1	phage Ecoli inh 18.1 (no result: E coli growth-1, AddAB inh) | RecBCD conf inactive | Ecoli viability inactive | AddAB phage OD 96.3
CCN1CCN(C(=O)C2=CC(c3ccc(C)cc3)=NS(=O)(=O)N2C)CC1	phage Ecoli inh 12.1 | RecBCD conf inactive | Ecoli viability inactive | AddAB phage OD inactive
O=[N+]([O-])c1ccc(NC(=S)NCCc2ccccc2)cc1	none
O=C(Cn1cnc2ccccc2c1=O)Nc1ccc2c(c1)OCO2	none

Screening results from PubChem.
